PubChem BioAssay (EPA / NIEHS)
Active and inactive are the calls of the source. How the source made its calls: active means hit-call score of the fitted dose curve at least 0.9, where 1 is the maximum; inactive means score below 0.9.

Read-out: Monocyte Chemoattractant Protein-1 (MCP1), CCL2 (gene 6347)
Test: BSK_LPS_MCP1: BioMAP Diversity Plus: LPS Assay for Monocyte Chemoattractant Protein-1 (MCP1) Biomarker Activity (AID 2283081);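 on AC50: secreted MCP-1 protein quantified by ELISA in culture supernatant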
Conditions: primary human HUVEC with PBMC; actives raise or lower the signal
Summary of the method: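 ELISA read-out of MCP-1 after 24 h chemical dosing of a human umbilical vein endothelial cell/peripheral blood mononuclear cell co-culture stimulated with LPS. Gain or loss of signal fitted relative to DMSO controls.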

SMILES | outcome | AC50
O=C(O)CCN(C1(C(=O)NO)CCCC1)S(=O)(=O)c1ccc(Oc2ccc(F)cc2)cc1 | inactive | –
COc1cccc(-c2ccc(/C=C\CN3CCCCCC3)cc2Cl)c1 | inactive | –
O=C(OC[C@H]1O[C@@H](OC(=O)c2cc(O)c(O)c(OC(=O)c3cc(O)c(O)c(O)c3)c2)[C@H](OC(=O)c2cc(O)c(O)c(OC(=O)c3cc(O)c(O)c(O)c3)c2)[C@@H](OC(=O)c2cc(O)c(O)c(OC(=O)c3cc(O)c(O)c(O)c3)c2)[C@@H]1OC(=O)c1cc(O)c(O)c(OC(=O)c2cc(O)c(O)c(O)c2)c1)c1cc(O)c(O)c(OC(=O)c2cc(O)c(O)c(O)c2)c1 | – | 11 µM (active)
Clc1nc(Cl)c(Cl)c(Cl)c1Cl | – | 32.1 µM (active)
COc1ccc(/C=C/S(=O)(=O)NC(=O)c2ccc(C)cc2Cl)cc1 | inactive | –
COC(=O)CC(=O)OC | inactive | –
O=c1[nH]c2ccc(S(=O)CCN3CCC(Cc4ccc(F)cc4)CC3)cc2o1 (stereo not drawn) | inactive | –
CC[C@H](C)C(=O)O[C@H]1C[C@@H](C)C=C2C=C[C@H](C)[C@H](CC[C@@H]3C[C@@H](O)CC(=O)O3)[C@H]21 | inactive | –
Cc1c(-c2cccnc2)c2ccccc2n1CCCCC(=O)O | inactive | –

Read-out: not listed separately
Test: BSK_LPS_PGE2: BioMAP Diversity Plus: LPS Assay for Prostaglandin E2 (PGE2) Biomarker Activity (AID 2283082);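 on AC50: secreted prostaglandin E2 measured by ELISA in LPS-stimulated co-culture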
Conditions: primary human HUVEC with PBMC; actives raise or lower the signal
Summary of the method: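 Endpoint derived from bidirectional curve fitting versus DMSO of ELISA-measured PGE2 in LPS-stimulated human primary vascular co-culture (HUVEC with PBMC) harvested at 24 h.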

SMILES | AC50 | outcome
CCCCCCc1ccc(O)cc1O | 1.38 µM (active) | –
COc1ccc2sc(C(=O)Nc3nnn[nH]3)c(OC(C)C)c2c1 | 34.1 µM (active) | –
CN(C)c1ccc(N=NS(=O)(=O)O)cc1 | – | inactive
Nc1nc2ncc(CNc3ccc(C(=O)N[C@@H](CCC(=O)O)C(=O)O)cc3)nc2c(=O)[nH]1 | – | inactive
CCn1nc(Cc2ccccc2)cc1C1CCN(C[C@H]2C[C@H](N(C)[C@@H](C(=O)O)C(C)C)C[C@@H]2c2cccc(F)c2)CC1 | – | inactive
Cc1ccc(C)c(O)c1 | 9.83 µM (active) | –
C=CC(=C)CCC=C(C)C | – | inactive
O=C1OC(=O)C2C3C=CC(C3)C12 (stereo not drawn) | – | inactive
CCOC(=O)COc1ccc2c(c1)CC(NCC(O)c1cccc(Cl)c1)CC2 (stereo not drawn) | 27.6 µM (active) | –
CCOCCOCCOCCO | – | inactive
CCCC(=O)OCC | – | inactive
O=C(O)c1cc(N=Nc2ccc(S(=O)(=O)Nc3ccccn3)cc2)ccc1O | – | inactive
O=C(NS(=O)(=O)/C=C/c1ccccc1)c1ccc(F)cc1Cl | – | inactive
C[C@](N)(Cc1ccc(O)c(O)c1)C(=O)O | – | inactive
CCCCC(CC)COC(=O)CCCCCCCCC(=O)OCC(CC)CCCC (stereo not drawn) | – | inactive
CCCCCCCCCCCCc1ccccc1 | – | inactive
O=P(OC(CCl)CCl)(OC(CCl)CCl)OC(CCl)CCl | – | inactive
CNS(=O)(=O)c1cc(C(=O)N2CCC(CCN3C4CCC3CC(n3c(C)nc5ccccc53)C4)(c3cccc(F)c3)CC2)c(Cl)cc1F (stereo not drawn) | – | inactive
Oc1ccc2c(c1)-c1ccccc1C2 | 13.2 µM (active) | –
CC(C)CCCCCCOC(=O)c1ccc(C(=O)OCCCCCCC(C)C)c(C(=O)OCCCCCCC(C)C)c1 | – | inactive
O=C(O)CCN(C1(C(=O)NO)CCCC1)S(=O)(=O)c1ccc(Oc2ccc(F)cc2)cc1 | – | inactive
COc1cccc(-c2ccc(/C=C\CN3CCCCCC3)cc2Cl)c1 | – | inactive
O=C(OC[C@H]1O[C@@H](OC(=O)c2cc(O)c(O)c(OC(=O)c3cc(O)c(O)c(O)c3)c2)[C@H](OC(=O)c2cc(O)c(O)c(OC(=O)c3cc(O)c(O)c(O)c3)c2)[C@@H](OC(=O)c2cc(O)c(O)c(OC(=O)c3cc(O)c(O)c(O)c3)c2)[C@@H]1OC(=O)c1cc(O)c(O)c(OC(=O)c2cc(O)c(O)c(O)c2)c1)c1cc(O)c(O)c(OC(=O)c2cc(O)c(O)c(O)c2)c1 | – | inactive
Clc1nc(Cl)c(Cl)c(Cl)c1Cl | 15.1 µM (active) | –
COc1ccc(/C=C/S(=O)(=O)NC(=O)c2ccc(C)cc2Cl)cc1 | – | inactive
COC(=O)CC(=O)OC | – | inactive
O=c1[nH]c2ccc(S(=O)CCN3CCC(Cc4ccc(F)cc4)CC3)cc2o1 (stereo not drawn) | – | inactive
CC[C@H](C)C(=O)O[C@H]1C[C@@H](C)C=C2C=C[C@H](C)[C@H](CC[C@@H]3C[C@@H](O)CC(=O)O3)[C@H]21 | – | inactive
Cc1c(-c2cccnc2)c2ccccc2n1CCCCC(=O)O | 1.14 µM (active) | –
